# Reference: PubChem BioAssay (NCATS)
# “And” between values parts separate entries of the source, which are not always exact repeats. Identical values can stand only once. Results filed as inconclusive are left out. A call without a number means that no potency is given here. A number with no mark means an inactive call. The source made the active and inactive calls. Unless noted, calls follow the shape of the dose curve; as a rule, active = well fitted curve in the direction sought with a large enough effect in the repeat runs; inconclusive = weak or mixed curves; inactive = no such curve, though single readings can be large; an effect the other way counts as inactive or inconclusive.
# Assays:
# [1] = molecular target: Calcium and integrin-binding protein 1 (Homo sapiens) (UniProt Q99828); assay: Primary qHTS for Identification of Calcium Integrin Binding Protein 1 (CIB1) Competitor (AID 1508620; active = well fitted curve in the direction sought with a large enough effect; an effect the other way counts as inactive or inconclusive;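 also: GST tagged CIB1 binding a fluorescein labelled alphaIIb integrin peptide tracer; top concentration of the series differs between compounds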)
# Chain of Calcium and integrin-binding protein 1 (Homo sapiens) (Q99828 whole entry, looked up): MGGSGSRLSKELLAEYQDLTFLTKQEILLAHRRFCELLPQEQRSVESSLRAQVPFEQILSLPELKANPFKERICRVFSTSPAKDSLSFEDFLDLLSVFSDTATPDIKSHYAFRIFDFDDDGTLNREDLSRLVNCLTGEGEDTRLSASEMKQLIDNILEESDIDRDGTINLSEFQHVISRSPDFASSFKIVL
# Procedure, shortened: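 Fluorescence polarization competition: CIB1-GST (1 uM final) preincubated with compound 15 min at room temperature, then FITC-labeled alphaIIb peptide (100 nM final) added for another 15 min. Polarization read at Ex 480/Em 540.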
# [2] = Primary qHTS for small molecule stabilizers of the endoplasmic reticulum resident proteome: Secreted ER Calcium Modulated Protein (SERCaMP) assay (AID 1508630; active = well fitted curve in the direction sought with a large enough effect; an effect the other way counts as inactive or inconclusive)
# Procedure, shortened: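 The SH-SY5Y reporter protocol was run at 3 concentrations up to 38.3 uM (primary) or 11 concentrations (follow-up): 16 h compound, 100 nM thapsigargin for 4 h, then extracellular luciferase luminescence.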
# [3] = A High-Content qHTS Against Drug Library for the Identification of Small Molecules that Inhibit DYT1 Early Onset Primary Dystonia-Associated Cell Pathology (AID 1645839; calls by dose curve; also: potency is read from the fitted curve at half-maximal effect)
# Procedure, shortened: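 Induced EGFP-delE TorsinA cells are imaged after 48 h of compound treatment. Punctate fusion-protein distribution gives the %pathology value, while nuclei counts flag toxicity. Wild-type EGFP-hTOR1A cells define the normal pattern.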
# [4] = molecular target: Cytochrome P450 2D6 (Homo sapiens) (UniProt P10635); assay: Cytochrome P450 family 2 subfamily D member 6 (CYP2D6) small molecule antagonists: luciferase biochemical (cell-free) qHTS assay (AID 1645840); also: nearly all actives have a fitted effect of over 55% in size; also: potency is read from the fitted curve at half-maximal effect
# Chain of Cytochrome P450 2D6 (Homo sapiens) (P10635 whole entry, looked up): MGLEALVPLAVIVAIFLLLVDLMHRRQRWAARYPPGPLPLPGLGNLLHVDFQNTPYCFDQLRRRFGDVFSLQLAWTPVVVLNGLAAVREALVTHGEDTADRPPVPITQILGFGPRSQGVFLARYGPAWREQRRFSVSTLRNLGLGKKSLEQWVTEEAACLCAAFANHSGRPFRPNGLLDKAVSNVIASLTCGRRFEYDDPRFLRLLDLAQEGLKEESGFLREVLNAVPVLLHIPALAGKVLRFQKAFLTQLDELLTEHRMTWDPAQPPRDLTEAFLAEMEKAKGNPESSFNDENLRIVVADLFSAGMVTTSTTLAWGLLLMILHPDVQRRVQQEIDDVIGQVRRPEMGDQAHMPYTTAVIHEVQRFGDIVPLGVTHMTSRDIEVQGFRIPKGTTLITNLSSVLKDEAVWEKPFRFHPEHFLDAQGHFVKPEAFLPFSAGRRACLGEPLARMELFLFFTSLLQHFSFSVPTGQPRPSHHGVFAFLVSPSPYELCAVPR
# Procedure, shortened: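 P450-Glo CYP2D6 system: proluciferin substrate converted by enzyme to luciferin, read by luminescence proportional to activity. Enzyme-substrate mix with compound 10 min at room temperature, then NADPH regeneration 1 h before detection reagent.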
# [5] = molecular target: Cytochrome P450 2C9 (Homo sapiens) (UniProt P11712); assay: Cytochrome P450 family 2 subfamily C member 9 (CYP2C9) small molecule antagonists: luciferase biochemical (cell-free) qHTS assay (AID 1645842); also: nearly all actives have a fitted effect of over 55% in size; also: potency is read from the fitted curve at half-maximal effect
# Chain of Cytochrome P450 2C9 (Homo sapiens) (P11712 whole entry, looked up): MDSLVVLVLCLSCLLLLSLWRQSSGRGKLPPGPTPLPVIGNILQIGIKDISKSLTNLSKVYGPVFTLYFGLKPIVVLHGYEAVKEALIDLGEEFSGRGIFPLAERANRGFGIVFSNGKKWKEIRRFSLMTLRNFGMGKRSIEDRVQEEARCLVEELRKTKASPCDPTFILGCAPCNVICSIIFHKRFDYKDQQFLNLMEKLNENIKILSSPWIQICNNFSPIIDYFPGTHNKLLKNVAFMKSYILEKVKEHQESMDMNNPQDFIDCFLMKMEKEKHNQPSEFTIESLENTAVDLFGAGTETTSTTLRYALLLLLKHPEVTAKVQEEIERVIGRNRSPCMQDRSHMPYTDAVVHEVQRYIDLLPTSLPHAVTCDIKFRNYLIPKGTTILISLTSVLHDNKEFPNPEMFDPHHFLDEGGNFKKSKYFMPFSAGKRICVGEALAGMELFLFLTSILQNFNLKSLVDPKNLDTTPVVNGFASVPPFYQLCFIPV
# Procedure, shortened: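 P450-Glo CYP2C9 system: proluciferin substrate with enzyme in mix containing 0.4% BSA, 10 min at room temperature, then NADPH regeneration solution added and incubated 1 h at 37C. Detection reagent stopped reaction; luminescence read after 20 min as RLU.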
# [6] = molecular target: Cytochrome P450 3A4 (Homo sapiens) (UniProt P08684); assay: Cytochrome P450 family 3 subfamily A member 4 (CYP3A4) small molecule antagonists: luciferase qHTS assay (AID 1645841); also: nearly all actives have a fitted effect of over 45% in size; also: potency is read from the fitted curve at half-maximal effect
# Chain of Cytochrome P450 3A4 (Homo sapiens) (P08684 whole entry, looked up): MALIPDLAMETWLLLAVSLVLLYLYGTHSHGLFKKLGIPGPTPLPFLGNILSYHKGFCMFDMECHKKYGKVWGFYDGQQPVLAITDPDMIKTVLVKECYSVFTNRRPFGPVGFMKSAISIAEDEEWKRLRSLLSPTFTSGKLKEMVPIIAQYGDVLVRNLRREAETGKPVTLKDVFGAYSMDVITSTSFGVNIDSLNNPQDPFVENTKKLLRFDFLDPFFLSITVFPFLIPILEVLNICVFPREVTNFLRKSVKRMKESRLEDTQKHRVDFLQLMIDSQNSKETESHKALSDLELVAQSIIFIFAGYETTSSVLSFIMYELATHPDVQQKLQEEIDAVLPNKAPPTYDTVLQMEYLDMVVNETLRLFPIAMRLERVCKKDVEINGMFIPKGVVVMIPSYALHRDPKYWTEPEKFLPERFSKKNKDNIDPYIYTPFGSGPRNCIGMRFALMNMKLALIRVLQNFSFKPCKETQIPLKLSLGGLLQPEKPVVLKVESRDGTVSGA
# Procedure, shortened: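 P450-Glo CYP3A4 enzyme with proluciferin substrate was preincubated with DMSO-dissolved compounds for 10 min at room temperature. NADPH regeneration solution started a 1 h reaction. Detection reagent stopped it, and luminescence was read after 20 min.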
# [7] = Confirmatory qHTS to identify inhibitors of SARS-CoV-2 cell entry (AID 1645844; calls by dose curve; also: nearly all actives have a fitted effect of over 45% in size; also: potency is read from the fitted curve at half-maximal effect)
# Procedure, shortened: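 Using stable human ACE2 Expi293F cells, compounds preincubated 1 hr before spike pseudoparticle infection; luciferase signal after 48 hr at 37C, 5% CO2, normalised to spike PP and no-fusion-protein PP wells.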
smiles,measurement,setting,value
CCOP(=O)(OCC)C(C)NC(=O)N(CCCl)N=O (stereo unspecified),outcome,[1],inactive
same,Potency,[2],inactive
O=[N+]([O-])c1cc([N+](=O)[O-])c2ccccc2c1,outcome,[1],inactive
same,Potency,[2],inactive
same,Potency,[3],inactive
same,Potency,[4],inactive
same,Potency,[5],inactive
CCO/N=C(\CC)C1=C(O)CC(c2c(C)cc(C)cc2C)CC1=O (stereo unspecified),outcome,[1],inactive
same,Potency,[2],inactive
same,Potency,[3],inactive
same,Potency,[5],4.48 µM (active)
CC(C)[C@]12O[C@@H]1[C@@H]1O[C@]13[C@]1(O[C@H]1C[C@@H]1C4=C(CC[C@@]13C)C(=O)OC4)[C@H]2O,outcome,[1],inactive
same,Potency,[2],inactive
O=C(Nc1ccccc1-c1ccc(Cl)cc1)c1cccnc1Cl,outcome,[1],inactive
same,Potency,[2],inactive
same,Potency,[3],inactive
same,Potency,[4],22.4 µM (active)
same,Potency,[5],inactive
C[C@](O)(COc1ccc(C#N)cc1)C(=O)Nc1ccc(C#N)c(C(F)(F)F)c1,outcome,[1],inactive
same,Potency,[2],inactive
O=[N+]([O-])/N=C1\NCCN1Cc1ccc(Cl)nc1,outcome,[1],inactive
same,Potency,[2],inactive
same,Potency,[3],inactive
same,Potency,[4],inactive
same,Potency,[5],inactive
O=C(NCC1CCOCC1)c1cnc(Nc2ccc(Cl)cc2Cl)nc1C(F)(F)F,outcome,[1],inactive
same,Potency,[2],inactive
same,Potency,[4],inactive
same,Potency,[6],inactive
CC(C)(O)C=CC(=O)[C@](C)(O)[C@H]1[C@H](O)C[C@]2(C)[C@@H]3CC=C4[C@@H](C=C(O)C(=O)C4(C)C)[C@]3(C)C(=O)C[C@@]12C,outcome,[1],inactive
same,Potency,[2],inactive
CN(C)NC(=O)CCC(=O)O,outcome,[1],inactive
same,Potency,[2],inactive
CO/C=C(/C(=O)OC)c1ccccc1Oc1cc(Oc2ccccc2C#N)ncn1,outcome,[1],inactive
same,Potency,[2],inactive
same,Potency,[3],inactive
same,Potency,[4],39.9 µM (active)
same,Potency,[5],3.66 µM (active)
S=C(SSC(=S)N1CCCCC1)N1CCCCC1,Potency,[3],inactive
same,Potency,[4],inactive
Cc1cc(Nc2nc(N[C@@H](C)c3ncc(F)cn3)ncc2Cl)n[nH]1,Potency,[7],2.71 µM (active)
CS(=O)(=O)c1cccc(CNc2nc(Nc3ccc4c(c3)CCC(=O)N4)ncc2C(F)(F)F)c1,Potency,[7],0.192 µM (active)
CN(c1ncccc1CNc1nc(Nc2ccc3c(c2)CC(=O)N3)ncc1C(F)(F)F)S(C)(=O)=O,Potency,[7],0.857 µM (active)
CN[C@@H](C)[C@H](O)c1ccccc1,Potency,[2],inactive
same,Potency,[3],inactive
same,Potency,[4],inactive
same,Potency,[5],inactive
CNC(=O)c1cc(Oc2ccc(NC(=O)Nc3ccc(Cl)c(C(F)(F)F)c3)c(F)c2)ccn1,Potency,[7],8.57 µM (active)
COc1cc(Nc2ncc3c(n2)-c2ccc(Cl)cc2C(c2c(F)cccc2OC)=NC3)ccc1C(=O)O,Potency,[7],0.0108 µM (active)
CC(C)(C)c1cnc(CSc2cnc(NC(=O)C3CCNCC3)s2)o1,Potency,[7],4.29 µM (active)
CC(=O)Nc1ccc([C@H](C)C(=O)Nc2ncc(C(C)C)s2)cc1,Potency,[7],4.82 µM (active)
CC(C)(O)C(=O)Nc1ccc([N+](=O)[O-])c(C(F)(F)F)c1,Potency,[2],inactive
CC1=C(O)C(=O)C=C2C1=CC=C1[C@@]2(C)CC[C@@]2(C)[C@@H]3C[C@](C)(C(=O)O)CC[C@]3(C)CC[C@]12C,Potency,[2],inactive
same,Potency,[5],12 µM (active)
CC1(N2CCC(n3c([C@@H]4CCCNC4)nc4ccccc43)CC2)CCCCCCC1,outcome,[1],inactive
same,Potency,[5],inactive
CCCCCCCCc1ccc(O)cc1,outcome,[1],inactive
same,Potency,[4],31 µM (active)
same,Potency,[5],30.1 µM (active)
Nc1ccc([N+](=O)[O-])cc1,outcome,[1],inactive
same,Potency,[4],inactive
same,Potency,[5],inactive
N#CCNC(=O)c1ccc(-c2ccnc(Nc3ccc(N4CCOCC4)cc3)n2)cc1,Potency,[7],9.61 µM (active)
CC(C)[C@H](C(=O)Nc1ccc(C(=O)NO)cc1)c1ccccc1,Potency,[7],inactive
Cc1ccc(C(N)=O)cc1Nc1nccc(-c2cn(C(C)C)c3cnccc23)n1,Potency,[7],1.71 µM (active)
Cc1cc(Nc2cc(N3CCN(C)CC3)nc(Sc3ccc(NC(=O)C4CC4)cc3)n2)n[nH]1,Potency,[7],0.121 µM (active)
CSCC[C@@H](NC(=O)[C@@H](Cc1ccccc1)NC(=O)CNC(=O)CNC(=O)[C@@H](N)Cc1ccc(O)cc1)C(=O)O,outcome,[1],inactive
same,Potency,[4],inactive
same,Potency,[5],inactive
CCCCCCCCCCCCCCCC[N+](C)(C)C,Potency,[2],inactive
same,Potency,[3],12.6 µM (active)
same,Potency,[4],871 nM (active) and 849 nM (active)
same,Potency,[5],inactive
C[C@]12COC(=O)C[C@@H]1CC[C@@H]1[C@H]2CC[C@@]2(C)[C@H]1CC[C@]2(C)O,outcome,[1],inactive
same,Potency,[4],inactive
same,Potency,[5],inactive
O=c1[nH]c(-c2ccc(C(F)(F)F)cc2)nc2c1CSCC2,Potency,[7],9.61 µM (active)
O=C1C(I)=CC(=C(c2cc(I)c(O)c(I)c2)c2ccccc2C(=O)O)C=C1I,Potency,[4],9.77 µM (active)
same,Potency,[5],3.09 µM (active)
O=C(O)c1ccccc1O,Potency,[4],inactive
same,Potency,[6],inactive
same,Potency,[5],inactive
O=C(c1cc(Cc2n[nH]c(=O)c3ccccc23)ccc1F)N1CCN(C(=O)C2CC2)CC1,Potency,[7],27.1 µM (active)
CS(=O)(=O)c1ccc(C(=O)C2C(=O)CCCC2=O)c([N+](=O)[O-])c1,Potency,[2],inactive
same,Potency,[3],inactive
same,Potency,[4],inactive
same,Potency,[5],26.4 µM (active)
COc1nn(CSP(=S)(OC)OC)c(=O)s1,Potency,[2],inactive
same,Potency,[4],25.9 µM (active)
same,Potency,[5],5.17 µM (active)
CC(=O)[O][Hg][c]1ccccc1,Potency,[2],inactive
same,Potency,[3],2.82 µM (active)
same,Potency,[4],0.617 µM (active)
same,Potency,[6],7.76 µM (active)
same,Potency,[5],2.45 µM (active)
CN1CC[C@@H](c2c(O)cc(O)c3c(=O)cc(-c4ccccc4Cl)oc23)[C@@H](O)C1,Potency,[7],1.21 µM (active)
